Inconclusive results are not listed. Where a call stands in place of a potency, no number is given. Calls of active or inactive are those of the source. The call rests on the fitted dose curve; in most records, active means well fitted activation curve with a large enough effect in the repeat runs; inconclusive means weak or mixed curves; inactive means flat fitted curve, though single readings scatter.
Assay: A CellTox Green Cytotoxicity Assay to monitor cytotoxicity in HEK293 cells - 24 hour (AID 1224875); further: nearly all actives have a fitted effect of over 45% in size
Conditions: CellTox Green fluorescence; series mostly up to 76.8 µM
Procedure, shortened: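 Real-time, in one plate: 600 HEK293 cells/well with dead-cell DNA dye, pinned compound after 5 h, 37 C incubation over 40 h; viable cells give no appreciable fluorescence.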

Row | SMILES | Potency
1 | Cc1cc(OI)c(C(C)C)cc1-c1cc(C(C)C)c(OI)cc1C | inactive
2 | C[N+](C)(C)CCOC(N)=O | inactive
3 | CC(C)(O)c1ccccc1CC[C@@H](SCC1(CC(=O)O)CC1)c1cccc(/C=C/c2ccc3ccc(Cl)cc3n2)c1 | inactive
4 | CCCCC(CC)CNCC(CC)CCCC (stereo not given) | inactive
5 | COCCOC | inactive
6 | CC(=O)Nc1ccccc1C | inactive
7 | C/C=C(\C)C(=O)OCCC(C)CCC=C(C)C (stereo not given) | inactive
8 | CCCCCCCC/C=C\CCCCCCCC(=O)OC(CO)CO | inactive
9 | CCn1nc(C)c2c1C(=O)NCC(c1ccc(O)cc1)=N2 | inactive
10 | Cc1ccnc2ccccc12 | inactive
11 | CCn1cc(C(=O)O)c(=O)c2cc(F)c(N3CCNCC3)nc21 | inactive
12 | Brc1cc(-c2ccc(Br)c(Br)c2Br)cc(Br)c1Br | inactive
13 | CCC1(C)CC(=O)NC1=O (stereo not given) | inactive
14 | O=S(=O)(c1ccccc1)c1ccc(Cl)cc1 | inactive
15 | O=C(O)c1c(O)c(-c2ccccc2)nc2ccccc12 | inactive
16 | CC(C)(C)C(=O)O | inactive
17 | CCOC(=O)OCC | inactive
18 | CN1Cc2cc(C(=O)N3CCC(C4CCNCC4)CC3)ccc2N[C@@H](CC(=O)O)C1=O | inactive
19 | OC(CCCN1CCCCC1)(c1ccccc1)c1ccccc1 | inactive
20 | CCN(CC)CCNC(=O)c1ccc(NC(C)=O)cc1 | inactive
21 | CC(C)CCCCCOC(=O)CCCCC(=O)OCCCCCC(C)C | inactive
22 | O=C(CS)OCCOC(=O)CS | inactive
23 | CCCCCCCCCOC(C)=O | inactive
24 | O=C(O)Cc1ccc(-c2ccccc2)cc1 | inactive
25 | CC(=O)Nc1ccc(N)cc1 | inactive
